Outcome and activity change, negative = cytotoxic data for 40 compounds are collected here from PubChem BioAssay (Tox21).

Inconclusive results are not listed. A number with no mark means an inactive call. The source made the active and inactive calls. Calls come from the whole dose curve; as a rule, active = well fitted cell-killing curve with a large enough effect in the repeat runs; inconclusive = weak or mixed curves; inactive = flat fitted curve, though single readings scatter.
% is set by controls: 0 for no effect and ±100 for the full control effect.

The experiment is described as follows: qHTS RealTime-Glo MT Cell Viability Assay in HepG2 cells - 16 hour (AID 1224885). Note: nearly all actives have a fitted effect of over 50% in size. The settings on record: RealTime-Glo luminescence; series mostly up to 76.8 µM. The source says: U.S. Tox21 Program National Center for Advancing Translational Sciences [NCATS] NIH Chemical Genomics Center [NCGC] U.S. Environmental Protection Agency [EPA] National Institutes of Environmental Health Sciences [NIEHS] National Toxicology Program [NTP] U.S. Food and Drug Administration [FDA] Tox21 Assay Overview: Measure of cell viability is critical in the cell-base assay. Analysis of cell viability is necessary for the characterization of cell responses to cytotoxic drugs and environmental stress. A RealTime-Glo MT Cell Viability Assay to monitor cell viability in real time of continues cell culture during 40 hours of compound treatment was used to screen Tox21 10K library compounds in HepG2 cells. The RealTime-Glo MT Cell Viability Assay is a nonlytic, homogeneous, bioluminescent method to measure cell viability in real time using a simple, plate-based method. The assay involves adding NanoLuc luciferase and a cell-permeant prosubstrate to cells in culture. Viable cells reduce the proprietary prosubstrate to generate a substrate for NanoLuc luciferase. This substrate diffuses from cells into the surrounding culture medium, where it is rapidly used by the NanoLuc Enzyme to produce a luminescent signal. The signal correlates with the number of viable cells, making the assay well suited for cytotoxicity studies.
Tox21 Assay Protocol Summary: The mixture of HepG2 cell suspension and reagents were dispensed at 600cells/6 ul/well in 1536-well tissue culture treated black solid bottom plates using a Multidrop dispenser. After the assay plates were incubated at a 37 C/5% CO2 incubator for 5 hours, 23 nL of compounds dissolved in DMSO, positive and negative controls was transferred to the assay plate by a pintool work station. The plates were incubated at 37 C for 40 hours. The luminescence intensity were measured at 0h, 8h, 16h, 24h, 32h and 40h time points using ViewLux plate reader during compound treatment.
Regarding `C=C(C)[C@H]1CC=C(C)CC1`, the call was inactive.

Regarding `NC(=O)c1c(Cl)cccc1Cl`, the outcome was inactive.

For `CC(CCO)CCCC(C)(C)O` (stereo not given), the compound was classed as inactive.

`C=CCOc1nc(OCC=C)nc(OCC=C)n1`: the compound was called inactive.

For `Oc1ccc2c(c1)OC[C@@H](N1CCC(O)(c3ccc(F)cc3)CC1)[C@H]2O`, the compound was called inactive.

Take `CCCOCC(C)OCC(C)O` (stereo not given): the result was inactive.

On to `Oc1cc(O)c2c(c1)O[C@H](c1ccc(O)c(O)c1)[C@H](O)C2`, for which the compound was called inactive.

For the compound `CCCCc1ccc2cccc(S(=O)(=O)O)c2c1`, the result was inactive.

As to `CC12CCC(CC1=O)C2(C)C` (stereo not given), the outcome was inactive.

Consider `Nc1[nH]c(=O)ncc1F`, for which the compound was classed as inactive.

With `NC(N)=NS(=O)(=O)c1ccc(N)cc1`, the outcome was inactive.

Turning to `Cc1nccn1CC1CCc2c(c3ccccc3n2C)C1=O` (stereo not given), the call was inactive.

As to `COC(=O)[C@H]1[C@H]2C[C@@H]3c4[nH]c5cc(OC)ccc5c4CCN3C[C@H]2C[C@@H](OC(=O)COc2ccc(OC)cc2)[C@@H]1OC`, the compound was classed as inactive.

In the case of `Cc1ccccc1C(=O)O`, the compound was classed as inactive.

Regarding `O=C(O)c1ccccc1S`, the outcome was inactive.

For `CC(C)(O)Cc1ccccc1`, the outcome was inactive.

In the case of `NC1CCN(c2cccc(Cl)n2)CC1`, the call was inactive.

For the compound `COCCOC(=O)CC#N`, the compound was classed as inactive.

As for `Cc1cc(C)cc(OCC2CNC(=O)O2)c1` (stereo not given), the outcome was inactive.

In the case of `CCC(=O)c1cccc(Cl)c1`, the call was inactive.

For the compound `CCCCCCOC(=O)CC(CC(=O)OCCCCCC)(OC(=O)CCC)C(=O)OCCCCCC`, the result was inactive.

In the case of `O=C1OC(=O)c2cc([N+](=O)[O-])ccc21`, the outcome was inactive.

Regarding `CCCCC=O`, the compound was called inactive.

For the compound `Cc1nc(-c2ccc(OCC(C)C)c(C#N)c2)sc1C(=O)O`, the compound was classed as inactive.

Regarding `COc1cccc(Br)c1`, the compound was called inactive.

`c1ccc2cnncc2c1`: the result was inactive.

For the compound `CCN(CC)C(=O)c1ccc(O)c(OC)c1`, the outcome was inactive.

On to `CSc1ccc(C=O)cc1`, for which the result was inactive.

Turning to `CN(C)CCOC(c1ccc(Cl)cc1)c1ccccn1` (stereo not given), the call was inactive.

For `OCc1ccccn1`, the outcome was inactive.

On to `CCCCCCCCCCCCI`, for which the compound was called inactive.

Turning to `CCCCCC[C@@H](CCC)C(=O)O`, the compound was called inactive.

As for `CCC(C)OC(=O)N1CCCCC1CCO` (stereo not given), the result was inactive.

In the case of `FC(F)(F)C(F)(F)C(F)(F)C(F)(F)C(F)(F)C(F)(F)C(F)(F)C(F)(F)C(F)(F)C(F)(F)F`, the activity change, negative = cytotoxic was 3.86% [at 6.97 µM].

Regarding `COc1cc(O)cc(O)c1`, the call was inactive.

Turning to `CC(C)CCCCCCN`, the outcome was inactive.

Turning to `C#CC(O)C(CC)CCCC` (stereo not given), the outcome was inactive.

As for `CCCC=O`, the outcome was inactive.

On to `COc1cc(C(=O)N2CCOCC2)cc(OC)c1OC`, for which the result was inactive.

Consider `CCn1c(=O)c2c(nc(/C=C/c3ccc(OC)c(OC)c3)n2C)n(CC)c1=O`, for which the result was inactive.
